SARS PLP yeast = inhibitors of SARS-CoV papain-like protease in yeast | 330,000 compounds, 0.19% hits | Potency, µM (series often up to 32.9 µM), hits mostly activators | S. cerevisiae expressing SARS-CoV PLpro, growth rescue; calls by dose curve; also: nearly all actives have a fitted effect of over 55% in size
Pf growth 96h = P. falciparum growth inhibition at 96 hours; P. falciparum luciferase reporter growth, 96 h; Potency, µM (series often up to 28.7 µM), actives largely listed as inhibitors; 320,000 compounds, 6.9% hits; AID 504834
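Delayed-death screen, second-generation endpoint: infected erythrocytes, 2% hematocrit, 0.05% parasitemia final; 96 hours at 37 C, 5% CO2; luciferase detection reagent; luminescence decrease equals reduced growth.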
NS1 function inh = inhibitors of influenza NS1 protein function; Potency, µM (top dose mostly 46.1 µM); 270,000 compounds, 0.4% hits; calls by dose curve; also: actives are rising curves; nearly all actives have a fitted effect of over 50% in size
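OD600 was taken as the measure of yeast growth restored by compound in an NS1-expressing S. cerevisiae strain. Cells had been washed out of glucose medium and diluted 1:100 into galactose -URA medium, pH 6.0.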
HCV inhibitor = HCV inhibition. Huh7.5.1 HCVcc-Cre infection, luciferase reporter, 44 h. 340,000 compounds, 3.4% hits. AID 651820. Potency, µM (highest dose often 41.8 µM), most hits filed as inhibitors
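1,000 cells/well; 4 h culture; + compound; + HCVcc-Cre (~0.5 moi); 44 h; luciferase substrate, RT 15 min; read 15 sec.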
AMA1-RON2 inh = AMA1-RON2 (P. falciparum) interaction inhibition; AID 720542; 360,000 compounds, 0.2% hits; AlphaScreen AMA1-biotinylated RON2 peptide binding; Potency, µM (series often up to 58.2 µM), usual class: inhibitors; also: nearly all actives have a fitted effect of over 45% in size
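AMA1 (3D7) with his tag at 25 nM final met compounds first, then biotinylated RON2 peptide at 25 nM; detection used donor plus acceptor beads, 10 µg/mL apiece, read by AlphaScreen after 30 min at room temperature.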
Pf growth 48h = P. falciparum growth inhibition at 48 hours (one generation) | P. falciparum luciferase growth in erythrocytes, 48 h | 310,000 compounds, 5.9% hits | Potency, µM (titrated, usually from 28.7 µM), usual class: inhibitors
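Cell-based growth assay: transgenic P. falciparum expressing firefly luciferase, cultured in red cells within RPMI 1640 containing 0.5% w/v Albumax, 24 mM bicarbonate and gentamycin. A drop in luciferase activity indicates inhibition.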
Numbers stand for hits; i = inactive; ? = inconclusive; nt = not tested or not shown; [ ] = another dose, or the depositor's remark. This is a sample that favours compounds with a hit; in the whole collection about 12% have one here. Unless noted, calls follow the shape of the dose curve; as a rule, active = well fitted curve in the direction sought with a large enough effect; inconclusive = small, poorly fitted or top-dose-only effect, or another doubt; inactive = no such curve, though single readings can be large; an effect the other way counts as inactive or inconclusive.

SMILES | SARS PLP yeast | Pf growth 96h | NS1 function inh | HCV inhibitor | AMA1-RON2 inh | Pf growth 48h
COc1ccc(OCC(=O)Nc2c(C(=O)N3CCN(C)CC3)oc3ccccc23)cc1 | ? | 9.28µM | i | i | i | i
Cc1ccc(S(=O)(=O)c2c(C)nn(C(C)(C)C)c2OC(=O)CC(C)C)cc1 | i | i | i | i | i | ?
O=C(O)Cc1ccc(NC(=S)NCc2ccco2)cc1 | i | ? | i | i | i | i
N#CC1=C(SCC(=O)c2ccc(Br)cc2)NC2=C(C(=O)CCC2)C1c1ccco1 (stereo not given) | i | nt | ? | 4.47µM | i | ?
COc1ccc(C(=O)N2CCCC(Nc3ccc(F)cc3)C2)cc1F (stereo not given) | i | 10µM | i | i | i | i
O=C(NC1CCCC1)C(=O)N(Cc1cccnc1)C(C(=O)NCC1CCCO1)c1ccco1 (stereo not given) | i | i | i | i | i | i
CCN(CC(=O)Nc1ccc2c(c1)OCCO2)C(=O)/C=C/c1ccc(F)cc1 | i | i | nt | i | i | i
Cc1ccc(N=C2S/C(=C\c3cn(CC(=O)O)c4ccccc34)C(=O)N2C)cc1 | i | ? | i | i | i[2.32 µM] | ?
CCCCNc1c(-c2ccc(OC)c(SC(C)CC)c2)nc2ccc(Cl)cn12 (stereo not given) | i | nt | nt | ? | i | nt
O=C(Nc1ccccc1Br)c1c(F)cccc1Cl | i | i | nt | i | i | i
c1ccc2c3c([nH]c2c1)C(C1CCCCC1)N(Cc1ncc[nH]1)CC3 (stereo not given) | i | ? | i | i | ? | 2.1µM
Cc1ccc(N2C(=O)CC(Nc3ccc(Cl)c(S(=O)(=O)N(C)C)c3)C2=O)c(C)c1 (stereo not given) | i | i | i | i | i | i
Cc1cccn2c(CN3CCSCC3)c(C(=O)N3CCOCC3)nc12 | i | ? | i | i | i | i
O=C(CN1CCSCC1)N/N=C/c1cccc(Cl)c1 | i | i | nt | i | i | i
CC(Sc1nnc(N)s1)C(=O)NC1CCCCC1C (stereo not given) | i | i | nt | i | i | ?
COc1ccc(NC(=O)CN(C)CC(=O)NC(=O)NC2CCCCC2)cc1 | i | i | nt | i | i | i
CCCC1CCc2c(sc(NC(=O)OCC)c2C#N)C1 (stereo not given) | i | 12µM | i | i | i | i
O=S(=O)(NCC(c1cccnc1)N1CCN(c2ccccc2F)CC1)c1cccs1 (stereo not given) | i | ? | i | i | i | 13µM
CNC(=O)C[C@H]1C(=O)N(c2ccc(OC)cc2)C[C@@H]1C | nt | nt | nt | nt | i | nt
CCCCc1ccc(/C(C)=N/Nc2cc(N3CCOCC3)nc(C)n2)cc1 | i | i | i | ? | i | ?
O=C(NN=Cc1ccccc1OC(F)F)c1ccc(NS(=O)(=O)c2cccs2)cc1 | ? | nt | nt | ? | i | nt
COc1ccc(SC[C@H](Cc2ccccc2)N2CC[C@@H](C)CCC2=O)cc1 | i | ? | nt | ? | i | 12µM
COc1cccc(NC(=O)CCC2CCN(C(=O)c3cncs3)CC2)c1 | i | ? | ? | i | i | ?
CC1Cc2ccccc2N1Cc1cccc([N+](=O)[O-])c1 (stereo not given) | i | i | ? | i | 10µM | i
CCc1ccc(-c2cc(C)no2)cc1S(=O)(=O)N1CCN(c2cc(C)ccc2C)CC1 | i | i | i | ? | i | 13µM
SMILES | SARS PLP yeast | Pf growth 96h | NS1 function inh | HCV inhibitor | AMA1-RON2 inh | Pf growth 48h
O=C(CSc1ccc2nnc(CCNC(=O)c3ccccc3)n2n1)NCCc1ccccc1 | i | i | i | i | i | i
COc1ccccc1S(=O)(=O)NCc1ccc(C(=O)NC2CCC(O)CC2)cc1 (stereo not given) | i | ? | nt | i | i | ?
O=C1/C(=C/c2ccc(N3CCOCC3)o2)SC(=Nc2ccccc2)N1CCc1c[nH]c2ccccc12 | i | 1.7µM | i | 3.2µM | i | 9.3µM
Cc1nc2cc(C)c(C)cc2s1 | i | ? | nt | i | i | i
O=C(NN=C(c1ccccc1)c1ccccn1)c1ccccc1 | i | nt | nt | 2.5µM | i | nt
COc1ccc(-n2c(SC)nc3sc4c(c3c2=O)CCN(C)C4)cc1 | i | 7.4µM | i | ? | i | 3.7µM
CCOC(=O)C1=C(C)N=C2SC(C)C(=O)N2C1c1ccc(OCC)c(OCC)c1 (stereo not given) | i | i | i | i | i | 11.7µM
Cc1cccc(OCCC(=O)Nc2ccc(C)c(S(=O)(=O)N3CCOCC3)c2)c1 | i | nt | nt | 13µM | i | nt
O=C(NC(C(=O)N/N=C/c1cccc2ccccc12)c1n[nH]c(=O)c2ccccc12)c1ccccc1 (stereo not given) | i | i | i | 22µM | i | ?
CCOC(=O)c1cnc(-n2nc(C)cc2C)nc1NCCc1ccccc1 | i | i | i | i | i | 4.1µM
Cc1ccc(O)c(-c2cc(C(=O)Nc3cccnc3)[nH]n2)c1 | i | 2.94µM | i | i | i | 3.7µM
O=C(NC1CCCCC1)c1cc(S(=O)(=O)N2CCCC2)ccc1Cl | i | i | i | ? | i | i
COCCN(CC(=O)NC1CCCCC1)C(=O)/C=C/C(=O)c1ccc(OC)cc1O | i | ? | i | ? | i | i
COC(=O)/C=C/C(=O)N1CCN(c2ccccc2C)CC1 | i | 7.4µM | i | i | i | i
CCOC(=O)c1cc(-c2ccc(OC)cc2)nc2c1c(C)nn2CCC#N | i | nt | i | ? | i | 5.2µM
CN1C(=O)C(Cc2cnc[nH]2)NC1=S (stereo not given) | i | i | i | i | i | i
Cc1cccc(NC(=O)CN2CCN(C(=O)c3cnn(Cc4ccccc4)c3)CC2)c1C | i | ? | nt | i | i | ?
CCOC(=O)C1CCN(C(=O)c2c(C)oc3c2C(=O)c2ccccc2C3=O)CC1 | i | 0.294µM | i | i | i | 0.415µM
COc1cc(CN(C(=O)c2ccco2)C2CCS(=O)(=O)C2)cc(OC)c1OC (stereo not given) | i | i | i | i | i | i
CC(=O)c1ccc(OCCCC(=O)OCC(=O)N2CCN(c3ccccc3)CC2)cc1 | i | 9.28µM | i | i | i | nt
CCc1ccccc1NC(=O)CNC(=O)c1ccc(OCc2cn3ccccc3n2)cc1 | i | nt | nt | i | i | nt
NC1CCN(c2nc3c(cc2F)c(=O)c(C(=O)O)cn3-c2ccc(F)cc2F)C1 (stereo not given) | nt | 1.1µM | nt | i | i | 3.8µM
Cc1ccc2cc(C#N)c(NCCNC(=S)NCCCN(C)C)nc2c1C | i | ? | i | ? | i | ?
CSC1=C(C#N)C(c2ccc(C)s2)CC(=O)N1 (stereo not given) | i | 2.3µM | i | i | i | i
CC(C)OC(=O)CCC1(C(=O)O)CCC(=O)NC1 (stereo not given) | i | nt | i | i | i | 1.31µM
C/C=C/c1ccc(OCC(=O)Nc2ccc(C(N)=O)cc2)c(OC)c1 | i | i | nt | ? | i | i

Assay outcomes as filed in PubChem.
